Compound activity from PubChem BioAssay.
NPC1 promoter act = NPC1 promoter activation. Huh7 NPC1 promoter luciferase reporter, 24 h. Potency, µM (highest dose often 9.22 µM), actives largely listed as activators. 320,000 compounds, 2.4% hits. AID 485313; also: nearly all actives have a fitted effect of over 60% in size
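Huh7 reporter cells (NPC1 promoter driving luciferase) are dosed with compound for 24 h at 37 °C, 5% CO2; luciferase detection reagent is then added and luminescence measured after 10 min at ambient temperature.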
SMN2 splice up = SMN2 splice variant enhancement; HEK293 SMN2-luciferase splicing reporter, luminescence, 30-36 h; Potency, µM (titrated, usually from 46.1 µM), hits mostly activators; 210,000 compounds, 2.8% hits; also: nearly all actives have a fitted effect of over 55% in size
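HEK293 cells carry an SMN2 minigene-luciferase reporter in which exon 7 inclusion puts luciferase in frame. Cells were seeded at 2000 cells/well, attached for 10-12 hours, then exposed to compounds for 30-36 hours at 37C before ONE-Glo luminescence.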
FLuc counter = inhibits or activates purified firefly luciferase, miR-21 counter-screen. 360,000 compounds, 6.9% hits. purified FLuc, Km substrates, luminescence inhibition. P08659. AID 588342. Potency, µM (doses to about 57.5 µM), hits mostly inhibitors; also: nearly all actives have a fitted effect of over 55% in size
Target sequence (P08659 whole entry, looked up): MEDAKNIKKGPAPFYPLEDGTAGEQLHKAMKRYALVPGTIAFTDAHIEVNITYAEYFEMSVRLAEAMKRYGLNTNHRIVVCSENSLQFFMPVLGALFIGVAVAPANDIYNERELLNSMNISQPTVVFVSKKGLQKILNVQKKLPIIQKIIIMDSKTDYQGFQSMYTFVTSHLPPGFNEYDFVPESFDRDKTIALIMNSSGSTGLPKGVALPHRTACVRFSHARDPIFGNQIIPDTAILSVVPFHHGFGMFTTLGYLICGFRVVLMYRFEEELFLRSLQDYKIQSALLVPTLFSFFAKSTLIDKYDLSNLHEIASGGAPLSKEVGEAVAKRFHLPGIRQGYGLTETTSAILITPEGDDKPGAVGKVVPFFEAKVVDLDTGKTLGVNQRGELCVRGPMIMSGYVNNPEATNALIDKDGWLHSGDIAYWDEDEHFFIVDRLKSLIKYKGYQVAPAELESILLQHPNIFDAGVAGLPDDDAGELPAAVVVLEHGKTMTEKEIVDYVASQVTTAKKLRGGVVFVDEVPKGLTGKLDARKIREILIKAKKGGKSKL
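Purified P. pyralis luciferase, 10 nM final, with Km-level 10 uM D-luciferin and 10 uM ATP in 50 mM Tris acetate pH 7.5, 10 mM Mg acetate, 0.01% Tween-20, 0.05% BSA; 6-point qHTS titration about 60 µM downward; luminescence read.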
Rab9 prom act = activators of Rab9 promoter; Huh7 Rab9 promoter-luciferase reporter, luminescence, 24 h; Potency, µM (series often up to 9.22 µM), actives largely listed as activators; 320,000 compounds, 2.8% hits; also: nearly all actives have a fitted effect of over 60% in size
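Quantitative HTS format; Huh7 Rab9-luciferase reporter cells (1500/well) receive compound 2 h post-plating, incubate 24 h at 37 °C, then get luciferase reagent for 10 min before luminescence reading.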
ELG1 genotoxic = genotoxicity induction in ELG1-luciferase HEK293T cells; HEK293T ELG1-luciferase reporter, luminescence, 16 h; Potency, µM (top dose mostly 46 µM), usual class: activators; 330,000 compounds, 1.3% hits; AID 504466; also: nearly all actives have a fitted effect of over 60% in size
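DMSO vehicle served as control against compound-treated ELG1-luciferase HEK293T cells; exposure lasted 16 hr at 37 °C and 5% CO2, followed by ONE-Glo luminescence detection after 30 min.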
Each line names hits and unclear results; the compound was inactive in the other large screens. This is a sample that favours compounds with a hit; in the whole collection about 7.5% have one here. Calls follow the shape of the dose curve; as a rule, active = well fitted curve in the direction sought with a large enough effect; inconclusive = small, poorly fitted or top-dose-only effect, or another doubt; inactive = no such curve, though single readings can be large; an effect the other way counts as inactive or inconclusive.

Cc1ccc(OCc2nc(-c3ccccc3)no2)c(C)c1	NPC1 promoter act 2.2µM, SMN2 splice up 10µM, FLuc counter 3µM, Rab9 prom act 2.2µM, ELG1 genotoxic 3.2µM
Clc1ccc(-c2cnc3n2CCC3)cc1	FLuc counter 13.5µM, Rab9 prom act inconclusive
COc1ccc(-c2cc(C(=O)N3CCCCCC3)no2)cc1OC	NPC1 promoter act inconclusive, FLuc counter 24µM, Rab9 prom act inconclusive, ELG1 genotoxic inconclusive (no result: SMN2 splice up)
Cc1cc(C)n(-c2ccc(C(=O)Nc3ccc(N4CCOCC4)cc3)cc2)n1	none
Fc1cc2[nH]c(=S)[nH]c2c(Br)c1N1CCSCC1	FLuc counter 13µM (no result: SMN2 splice up)
CN(C(=O)c1cc(-c2ccc3c(c2)OCO3)on1)c1ccccc1	NPC1 promoter act 2.5µM, FLuc counter 15µM, Rab9 prom act 2.5µM, ELG1 genotoxic 18µM (no result: SMN2 splice up)
COc1ccc(Cl)cc1NC(=O)CSc1nnc(Cc2ccc(C)cc2)c(=O)[nH]1	none (no result: SMN2 splice up)
COc1ccc(NC(=O)CCSc2nc(-c3ccco3)cc(C(F)(F)F)n2)cc1	none (no result: NPC1 promoter act, Rab9 prom act, ELG1 genotoxic)
CC(/C=N/NC(=O)c1ccccn1)=C\c1ccco1	NPC1 promoter act 1.41µM, FLuc counter 3.79µM, Rab9 prom act 1.41µM, ELG1 genotoxic inconclusive (no result: SMN2 splice up)
COc1ccc(C(=O)Nc2ccccn2)cc1	none
Cc1c2cnn(-c3ccccc3)c(=O)c2c(C)n1CCCC(=O)Nc1cccc(F)c1	none (no result: NPC1 promoter act, Rab9 prom act, ELG1 genotoxic)
COCCNC(=O)C(c1ccncc1)N(Cc1ccccc1)C(=O)Cn1nnc2ccccc21 (stereo not drawn)	NPC1 promoter act inconclusive, SMN2 splice up 13µM, FLuc counter inconclusive, Rab9 prom act inconclusive
Cc1ccc(/C=N/n2c(C)cc(C)c(C#N)c2=O)o1	none
Nc1nc(Nc2ccccc2F)sc1C(=O)c1ccc(Cl)cc1	SMN2 splice up 14µM, FLuc counter 15µM (no result: NPC1 promoter act, Rab9 prom act, ELG1 genotoxic)
CCOc1ccccc1NS(=O)(=O)c1cn(C)c(=O)n(C)c1=O	none (no result: SMN2 splice up)
CCc1ccc(NS(=O)(=O)c2c(C(=O)N3CCOCC3)c(C)n(C)c2C)cc1	none (no result: SMN2 splice up)
O=Nc1c2cc(-c3ccccc3)[nH]nc-2c2ccccc12	NPC1 promoter act 3.2µM, SMN2 splice up 0.5µM, FLuc counter 0.43µM, Rab9 prom act inconclusive, ELG1 genotoxic inconclusive
O=C(O)COc1ccc2occ(C(=O)c3ccccc3)c2c1	FLuc counter inconclusive
Cc1ccc(C(=O)NCCC(=O)N2CCOCC2)cc1	NPC1 promoter act 1.6µM, FLuc counter 11µM, Rab9 prom act 2.5µM, ELG1 genotoxic 13µM (no result: SMN2 splice up)
O=C(OCC(=O)c1cccs1)c1cccc(C(=O)OCC(=O)c2cccs2)n1	FLuc counter 12µM
Cc1ccc(N=CC=C2OC(C)(C)C(C)(C)O2)cc1	FLuc counter 7.6µM
COc1ccc(-c2cc(NCc3ccc(C)cc3)n3cnnc3n2)cc1	none (no result: NPC1 promoter act, Rab9 prom act, ELG1 genotoxic)
Cc1nc(NC(=O)CCN2C(=O)C3CC=CCC3C2=O)sc1C (stereo not drawn)	none (no result: SMN2 splice up)
COc1ccc(-c2cn3c4c(sc3n2)CCCC4)cc1	NPC1 promoter act 1µM, SMN2 splice up 1.3µM, FLuc counter 0.21µM, Rab9 prom act 0.5µM, ELG1 genotoxic inconclusive
Cc1ccc(NC(=O)NC2CCCCCCC2)cc1C	NPC1 promoter act 4µM, FLuc counter 7.6µM, Rab9 prom act 3.5µM, ELG1 genotoxic inconclusive (no result: SMN2 splice up)
CCOC(=O)N/N=C/C=C/c1ccccc1	NPC1 promoter act inconclusive, SMN2 splice up 11µM, FLuc counter inconclusive, Rab9 prom act inconclusive, ELG1 genotoxic inconclusive
Cc1cc2nc(-c3ccc(=O)[nH]c3)n(C)c2cc1C	FLuc counter 17µM (no result: SMN2 splice up)
O=C(Nc1cc2c(cc1Br)OCCO2)c1cccs1	NPC1 promoter act 2.82µM, SMN2 splice up 22.4µM, FLuc counter 10.7µM, Rab9 prom act 2.51µM, ELG1 genotoxic 11.6µM
CCOc1nc(-c2ccccc2)ccc1-c1noc(-c2ccc(C)cc2)n1	none (no result: NPC1 promoter act, Rab9 prom act, ELG1 genotoxic)
Cc1ccc(Cn2c(C(=O)Nc3cccc(Cl)c3)cc3sccc32)cc1	none (no result: NPC1 promoter act, Rab9 prom act, ELG1 genotoxic)
O=C(Cc1nc(=O)c2ccccc2s1)Nc1ccccc1	NPC1 promoter act 0.71µM, SMN2 splice up 2.5µM, FLuc counter 0.54µM, Rab9 prom act 0.32µM, ELG1 genotoxic inconclusive
COC(=O)c1ccc2[nH]c(C(C)(C)O)c(C)c2c1	NPC1 promoter act inconclusive, FLuc counter 19µM, Rab9 prom act inconclusive, ELG1 genotoxic inconclusive (no result: SMN2 splice up)
CC(C)(C)NC(=O)CSc1nnc(C2CC2)n1-c1ccccc1	none
CC(C)(O)C#Cc1ccc(C(=O)Nc2ccc3c(c2)OCO3)s1	NPC1 promoter act 2.8µM, FLuc counter 8.5µM, Rab9 prom act inconclusive, ELG1 genotoxic inconclusive (no result: SMN2 splice up)
COCCn1c(SCC(=O)c2c[nH]c3ccccc23)nc2cc(C(=O)NCC(C)C)ccc2c1=O	none (no result: NPC1 promoter act, SMN2 splice up, Rab9 prom act, ELG1 genotoxic)
O=C(Nc1cc2c(cc1Br)OCCO2)c1ccco1	SMN2 splice up 12.6µM, FLuc counter 23.9µM, ELG1 genotoxic inconclusive
COc1ccc(C(=O)N/N=C(\C)CC(=O)Nc2ccc3ccccc3c2)c(OC)c1	none (no result: SMN2 splice up)
CCN(C(=O)COC(=O)CCn1c(C)csc1=O)c1c(N)n(Cc2ccccc2)c(=O)[nH]c1=O	none (no result: SMN2 splice up)
O=C(O)c1ccccc1-c1ccccc1C(=O)Nc1ccc(-c2nc3cc(Cl)ccc3o2)cc1	FLuc counter 15µM (no result: SMN2 splice up)
O=C(Nc1cccc(-c2nn[nH]n2)c1)c1ccc(Br)s1	FLuc counter 12µM (no result: SMN2 splice up)
O=C(NCC1CCCO1)Nc1cccc(Cl)c1 (stereo not drawn)	FLuc counter inconclusive, ELG1 genotoxic inconclusive
COc1cc(NC(=S)Nc2ccc3c(c2)OCCO3)cc(OC)c1OC	none (no result: SMN2 splice up)
Cc1cc(NC(=O)c2ccc(Cl)cc2)cc(C)c1OCC(=O)N1CCOCC1	NPC1 promoter act 3.2µM, FLuc counter 1.7µM, Rab9 prom act inconclusive (no result: SMN2 splice up)
CC(NC(=O)c1csc2ccccc12)C1CCCO1 (stereo not drawn)	ELG1 genotoxic inconclusive
CCC(C)(C)c1ccc(Oc2ccc(N)cc2)cc1	FLuc counter inconclusive
COc1cccc(-c2ccc(-c3noc(-c4ccccc4F)n3)c(OC)n2)c1	FLuc counter inconclusive, ELG1 genotoxic inconclusive
COc1ccc(-n2nnc3c(SCC(=O)NCC4CCCO4)ncnc32)cc1 (stereo not drawn)	FLuc counter 11µM
O=C(COc1ccc(Br)cc1Cl)c1ccc[nH]1	NPC1 promoter act inconclusive, SMN2 splice up inconclusive, FLuc counter 19µM, Rab9 prom act 4µM
NC(=O)c1c[nH]c2ccccc12	none
COc1ccc(-c2nc(C#N)c(N3CCc4ccccc4C3)o2)cc1OC	none
CSc1ncccc1C(=O)OCC(=O)c1ccc(C)s1	none (no result: NPC1 promoter act, SMN2 splice up, FLuc counter, Rab9 prom act)
CNC(=O)c1cc2c(s1)-c1ccccc1CC2	NPC1 promoter act inconclusive, SMN2 splice up 7.94µM, FLuc counter 19µM, Rab9 prom act inconclusive, ELG1 genotoxic inconclusive
